High-throughput results from PubChem BioAssay.
A selection: hits, their analogues and other compounds. The true share with any hit is near 8.3%.
LASV entry inh – blocks Lassa virus binding to or entry into cells; 300,000 compounds, 1.2% hits; Lassa virus pseudotype entry inhibition, cell reporter; Potency, µM (doses to about 37.9 µM), inactives show top-dose activity change, negative = inhibition, usual class: inhibitors; calls by dose curve; tested in HEK293 cells; further: potency means the concentration at half of the fitted maximal effect; nearly all actives have a fitted effect of over 50% in size
FMDV antiviral – foot and mouth disease virus antiviral activity; 410,000 compounds, 1.2% hits; FMDV antiviral cell-based qHTS; AID 1159524; Potency, µM (doses to about 57.9 µM), for the others: top-dose activity change, negative = inhibition, actives largely listed as inhibitors; calls by dose curve; tested in HEK293T cells; further: read-out not given here; potency means the concentration at half of the fitted maximal effect; nearly all actives have a fitted effect of over 45% in size
Giardia FBPA inh – blocks Giardia fructose-bisphosphate aldolase activity. A8B2U2. purified Giardia FBPA. Potency, µM (series often up to 59.6 µM), without a hit: at the highest dose activity, negative = inhibition, most hits filed as inhibitors. 290,000 compounds, 0.71% hits; further: potency means the concentration at half of the fitted maximal effect; nearly all actives have a fitted effect of over 55% in size
Target sequence (A8B2U2 whole entry, looked up): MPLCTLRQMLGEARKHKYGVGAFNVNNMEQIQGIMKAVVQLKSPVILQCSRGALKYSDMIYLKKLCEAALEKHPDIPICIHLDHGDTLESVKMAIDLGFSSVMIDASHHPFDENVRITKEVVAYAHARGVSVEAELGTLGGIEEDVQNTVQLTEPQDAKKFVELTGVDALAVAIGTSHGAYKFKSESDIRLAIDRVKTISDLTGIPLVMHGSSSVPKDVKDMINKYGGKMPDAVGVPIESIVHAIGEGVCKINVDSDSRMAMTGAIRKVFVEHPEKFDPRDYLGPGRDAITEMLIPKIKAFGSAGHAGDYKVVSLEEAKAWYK
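40 nM FBPA preincubated 10 min at RT with compound (up to 57.5 uM final), then substrate plus GAPDH/TPI/NAD/arsenate coupling and diaphorase/resazurin added. Fluorescence read after 20 min at RT, 525/598 nm.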
HCV inhibitor – blocks hepatitis C virus. 340,000 compounds, 3.4% hits. AID 651820. Huh7.5.1 HCVcc-Cre infection, luciferase reporter, 44 h. Potency, µM (doses to about 41.8 µM), inactives show at the top dose activity change, negative = inhibition, usual class: inhibitors; further: potency means the concentration at half of the fitted maximal effect
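Compounds are dispensed onto cells plated 4 h earlier at 1,000 per well, with HCVcc-Cre virus (about 0.5 moi) added next. Following 44 h of culture, luminescent signal is measured for 15 sec after 15 min with substrate at room temperature.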
HCMV inh – human cytomegalovirus inhibition | activity change, negative = inhibition, % at 57.5 µM | HFF cells, HCMV-luciferase reporter, 72 h; active compounds read low | AID 1259415 | 410,000 compounds, 4.5% hits; in the data active means activity change below about -60%; inconclusive means no clear call, values can overlap the other calls; inactive means above about -39%
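After 16 h attachment at 37C, HFF cells received test compound and HCMV-luciferase (1 PFU/cell); reporter luminescence read 72 h later, data normalized against buffer-only and known inhibitor Salinomycin.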
Marburg entry inh – inhibitors of Marburg virus binding or cell entry; Marburg virus pseudotyped entry inhibition, cell reporter; Potency, µM (highest dose often 37.8 µM), for inactives: top-dose activity change, negative = inhibition, actives largely listed as inhibitors; 300,000 compounds, 1.8% hits; AID 540276; calls by dose curve; tested in HEK293 cells; further: potency means the concentration at half of the fitted maximal effect
Active calls of the source: *; u = inconclusive; x = no result shown; + = active, no number; ! = not active in a repeat; [ ] = dose if it differs, or a comment. Unless noted, the call rests on the fitted dose curve; in most records, active means well fitted curve in the direction sought with a large enough effect; inconclusive means small, poorly fitted or top-dose-only effect, or another doubt; inactive means no such curve, though single readings can be large; an effect the other way counts as inactive or inconclusive. On the % scale 0 is the no-effect control and ±100 the full control effect.

SMILES	LASV entry inh	FMDV antiviral	Giardia FBPA inh	HCV inhibitor	HCMV inh	Marburg entry inh
CCn1ccnc1CN1CCCCC1C(=O)Nc1ccc(Oc2cccnc2)cc1 (stereo not drawn)	-1%	-6%	-5%	u	5	u
COC(=O)[C@@H]1CCCN1Cc1ccc2c(c1)CN(Cc1coc3ccccc3c1=O)CCO2	x	16%	x	x	x	x
O=[N+]([O-])c1ccc(Nc2ccccc2O)c2nonc12	x	-29%	-16%	-7%	-61*	x
Cc1[nH]nc2c1C(c1ccccn1)N(c1ccc(Br)cc1)C2=O (stereo not drawn)	16%	-20%	3%	-9%	-66*	15%
Cc1ccc(C)c(-n2cc(CNCCCn3cccn3)c(-c3ccccc3)n2)c1	u	-17%	3%	u	-65*	10µM*
COc1ccccc1-n1ncc2c(=O)[nH]c(SCC(=O)Nc3ccc(Cl)cc3)nc21	-19%[46.1 µM]	-1%	x	x	25	x
COc1ccccc1/C=C(\C#N)c1nc(-c2cc3ccccc3oc2=O)cs1	19%[46.1 µM]	-1%	x	x	11	x
CCCN(CCC)C(=O)c1cc(S(=O)(=O)N2CCCCC2)c[nH]1	x	-19%	-3%	4.5µM*	57	x
COc1ccccc1Sc1nc(-c2ccccn2)ncc1OC	u	-11%	u	u	u	u
CC(NC(N)=O)C12CC3CC(CC(C3)C1)C2 (stereo not drawn)	u	-10%	-1%	9%	50	9%
CC1(CCc2ccc(O)cc2)NC(=O)NC1=O (stereo not drawn)	11%	-2%	1%	20%	27	-19%
Cc1cc(-c2ccc(N3CCOCC3)cc2)nc2ccccc12	-24%	15%	-5%	u	64	u
Cc1ccnn1CC(=O)N1CCOc2c(cc(-c3ncc(C(F)(F)F)cc3Cl)cc2OCC2CCCO2)C1 (stereo not drawn)	x	6%	x	x	x	x
C=CC[C@H](CC(=O)N(CCO)Cc1ccccc1)C(=O)N[C@H](COC(=O)[C@H](CC=C)CC(=O)OC(C)(C)C)Cc1c[nH]c2ccccc12	x	u	x	25µM*	-11	x
CCCCN1CCc2nc(N3CCN(c4ncccn4)CC3)ncc2C1	-14%[46.1 µM]	0%	x	x	16	x
O=C(NCCN1CCCCC1)[C@H]1[C@H](CO)[C@H]2Cn3c(cccc3=O)[C@@H]1N2C(=O)C1CC1	x	x	x	x	-5	x
Brc1ccc(-c2csc(/N=C/N3CCCC3)n2)cc1	u	-22%	-1%	11µM*	-23	8.9µM*
CCC(NC(=O)c1ccc2nc(Cc3ccc(OC)cc3)oc2c1)c1ccncc1 (stereo not drawn)	x	20µM*	11%	-7%	+	x
CO/N=C(\C)CCN1CCCc2nc(C)c(C)cc21	x	x	1%[12.9 µM]	x	x	x
COc1ccc(OC)c(CCNC(=O)c2cc3cccc4c3n2CCS4)c1	-25%[46.1 µM]	4.5µM*	x	x	0	x
COCCn1c(=O)c(-c2ccc(F)cc2)nc2cnc(N(C)C)nc21	x	-2%	-5%	x	x	x
CCC(=O)NC(c1ccco1)c1cc(Cl)c2cccnc2c1O (stereo not drawn)	u	-15%	3%	6.3µM*	-97*	u
Cc1ccc(C)c(-c2cc(C(=O)Nc3cccnc3)c3ccccc3n2)c1	-6%	0%	6%	x	-7	11µM*
O=S(=O)(c1ccc(NC(=S)N/N=C/c2c3ccccc3cc3ccccc23)cc1)N1CCOCC1	x	16%	-13%	2.8µM*	-95*	x
CCN(CC)c1ccc(CNc2nc3ccccc3n2CCN2CCCCC2)cc1	u	0%	4%	11µM*	-99*	u
O=c1[nH]nc(Sc2ncnc3sccc23)n1CCc1ccccc1	u	u	2%	-29%	-95*	u
COc1ccc(C2C3=C(CC(C)(C)CC3=O)Oc3ncn(CC(C)C)c(=N)c32)cc1 (stereo not drawn)	-14%	-29%	0%	-7%	-19	-7%
Cc1ccnc2c1ccc1ccccc12	x	13%	-8%	15%	-6	x
CC(NC(=O)COC(=O)c1c[nH]c2ccccc12)c1ccccc1 (stereo not drawn)	8.9µM*	-20%	x	0%	25	13%
Fc1cccc(-c2cc3nc4c(c(NCc5ccco5)n3n2)CCCC4)c1	13%	x	-10%	u	61	u
